What all share (parameters): scale not given: direction of the effect not stated beside the values
The target of assay [1] is Protein translocase subunit SecA (Escherichia coli (strain K12)) (UniProt P10408). Nature of the assay: Assay to Identify E. coli SecA ATPase Inhibitors. It is filed as functional. Particulars: 30 µM.
In assay [2] the target is T1, Ubiquitin-activating enzyme e1, putative (Leishmania donovani (strain BPK282A1)) (UniProt E9BSI1).
T1 sequence (whole entry): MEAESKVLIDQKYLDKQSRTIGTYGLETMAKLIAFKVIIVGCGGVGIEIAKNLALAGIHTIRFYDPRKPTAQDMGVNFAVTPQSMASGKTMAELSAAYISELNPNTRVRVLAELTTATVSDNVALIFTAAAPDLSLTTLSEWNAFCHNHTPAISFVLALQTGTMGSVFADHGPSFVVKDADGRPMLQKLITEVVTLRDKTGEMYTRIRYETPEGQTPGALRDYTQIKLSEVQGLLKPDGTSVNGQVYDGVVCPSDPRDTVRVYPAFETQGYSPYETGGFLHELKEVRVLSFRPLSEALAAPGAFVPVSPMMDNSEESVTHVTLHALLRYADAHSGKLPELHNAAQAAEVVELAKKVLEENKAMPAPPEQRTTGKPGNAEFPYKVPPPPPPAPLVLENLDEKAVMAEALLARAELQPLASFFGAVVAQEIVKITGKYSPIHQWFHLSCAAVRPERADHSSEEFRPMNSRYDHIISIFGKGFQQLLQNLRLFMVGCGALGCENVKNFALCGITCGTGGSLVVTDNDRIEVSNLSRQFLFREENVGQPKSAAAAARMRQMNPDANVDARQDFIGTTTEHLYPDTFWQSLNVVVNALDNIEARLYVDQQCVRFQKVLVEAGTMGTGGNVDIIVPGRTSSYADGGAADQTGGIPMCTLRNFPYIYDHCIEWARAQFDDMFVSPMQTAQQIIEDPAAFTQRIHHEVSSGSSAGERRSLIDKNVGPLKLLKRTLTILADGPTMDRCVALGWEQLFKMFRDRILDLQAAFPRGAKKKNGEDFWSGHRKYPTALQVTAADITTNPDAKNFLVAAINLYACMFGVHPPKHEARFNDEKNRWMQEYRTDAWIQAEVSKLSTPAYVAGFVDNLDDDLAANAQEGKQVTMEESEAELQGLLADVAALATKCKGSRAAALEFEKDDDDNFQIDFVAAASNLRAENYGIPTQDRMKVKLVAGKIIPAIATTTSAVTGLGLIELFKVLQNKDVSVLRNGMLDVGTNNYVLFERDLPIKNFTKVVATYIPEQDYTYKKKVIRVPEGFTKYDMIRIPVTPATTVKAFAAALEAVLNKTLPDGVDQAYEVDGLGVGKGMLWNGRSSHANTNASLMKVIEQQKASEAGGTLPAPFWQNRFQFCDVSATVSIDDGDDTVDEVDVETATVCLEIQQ
Nature of the assay: Leishmania donovani Ubiquitin Activating Enzyme (LdE1). The class given is functional. Particulars: 30 µM.

The target in assay [3] is AMP-activated protein kinase, AMPK (Homo sapiens) (UniProt P54646+O43741+P54619+Q9UGJ0+Q9Y478+Q13131+Q9UGI9). Nature of the assay: AMP-dependent Kinase enzyme assay. An in vitro enzyme assay that detects ADP turnover that is directly proportional to AMPK activity. This uses naive AMPK that is activated during the assay with MK-8722. It is filed as functional. Particulars: 30 µM.

In assay [4] the target is Sialic acid-binding Ig-like lectin 9 (Homo sapiens) (UniProt Q9Y336). Nature of the assay: Hs-Siglec9 ALPHAscreen SOP 20170721. The conditions noted are these: 10 µM.
Chain of Sialic acid-binding Ig-like lectin 9 (Homo sapiens) (Q9Y336 whole entry): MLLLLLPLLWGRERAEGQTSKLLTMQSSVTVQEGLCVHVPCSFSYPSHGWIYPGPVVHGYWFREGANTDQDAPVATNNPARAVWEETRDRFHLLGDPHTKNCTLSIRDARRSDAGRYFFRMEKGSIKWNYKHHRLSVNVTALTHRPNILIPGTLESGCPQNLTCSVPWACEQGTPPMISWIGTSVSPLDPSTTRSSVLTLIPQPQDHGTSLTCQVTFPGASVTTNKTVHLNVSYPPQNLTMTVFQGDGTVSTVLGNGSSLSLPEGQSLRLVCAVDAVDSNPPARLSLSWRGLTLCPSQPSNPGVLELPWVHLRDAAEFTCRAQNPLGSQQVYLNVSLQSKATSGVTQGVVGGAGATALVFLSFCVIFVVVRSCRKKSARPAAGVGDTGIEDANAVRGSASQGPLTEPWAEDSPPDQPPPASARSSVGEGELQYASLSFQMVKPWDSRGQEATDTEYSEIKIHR
The test system of the next assay is Trypanosoma cruzi. Nature of the assay: Trypanosoma cruzi phosphomannomutase and mannose-1-phosphate guanylyltransferase assay. The conditions noted are these: 10 µM. It is filed as functional.
Assay [5] addresses T2, Arginase-2, mitochondrial (Homo sapiens) (UniProt P78540).
T2 sequence (whole entry): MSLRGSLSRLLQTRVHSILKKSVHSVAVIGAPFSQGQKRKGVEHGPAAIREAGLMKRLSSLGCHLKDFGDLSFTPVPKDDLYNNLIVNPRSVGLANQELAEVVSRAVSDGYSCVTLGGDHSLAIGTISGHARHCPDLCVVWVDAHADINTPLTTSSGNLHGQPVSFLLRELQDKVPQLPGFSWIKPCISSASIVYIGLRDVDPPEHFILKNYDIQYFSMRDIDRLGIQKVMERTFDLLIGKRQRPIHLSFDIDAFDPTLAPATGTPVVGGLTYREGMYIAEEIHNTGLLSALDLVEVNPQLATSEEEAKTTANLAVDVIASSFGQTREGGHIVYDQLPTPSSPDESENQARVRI
Nature of the assay: in vitro enzyme assay to detect the production of urea directly proportional to the activity of Arginase II. Also: in the data most compounds retested in dose-response had high values. The class given is functional. The conditions noted are these: 33.3 µM.

For assay [6], the target named is T3, Proteasome subunit beta (Trypanosoma cruzi) (UniProt O96673).
T3 sequence (whole entry): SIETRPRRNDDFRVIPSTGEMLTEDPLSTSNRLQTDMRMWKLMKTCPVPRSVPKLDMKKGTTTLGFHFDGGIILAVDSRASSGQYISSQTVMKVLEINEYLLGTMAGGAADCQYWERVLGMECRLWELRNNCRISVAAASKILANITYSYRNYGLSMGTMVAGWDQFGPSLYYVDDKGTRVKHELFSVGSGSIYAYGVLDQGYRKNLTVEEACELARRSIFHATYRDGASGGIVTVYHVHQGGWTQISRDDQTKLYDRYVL
Nature of the assay: Trypanosoma cruzi proteasome chymotrypsin-like activity (TcProtChymo) assay. Also: in the data most compounds retested in dose-response had high values. The class given is functional. Particulars: 9.37 µM.

The species entered for a further assay is Homo sapiens. Nature of the assay: To identify inhibition of the IFN signalling (Jak-Stat) pathway via expression of an eGFP reporter gene under the control of an IFN-stimulated response element (ISRE) containing MxA promoter. It is filed as functional. The conditions noted are these: 30 µM. For orientation: A reporter such as luciferase makes a cellular process visible.

Assay [7] addresses T4, Tyrosyl-tRNA synthetase, putative (Trypanosoma cruzi (strain CL Brener)) (UniProt Q4DSP6).
T4 sequence (whole entry): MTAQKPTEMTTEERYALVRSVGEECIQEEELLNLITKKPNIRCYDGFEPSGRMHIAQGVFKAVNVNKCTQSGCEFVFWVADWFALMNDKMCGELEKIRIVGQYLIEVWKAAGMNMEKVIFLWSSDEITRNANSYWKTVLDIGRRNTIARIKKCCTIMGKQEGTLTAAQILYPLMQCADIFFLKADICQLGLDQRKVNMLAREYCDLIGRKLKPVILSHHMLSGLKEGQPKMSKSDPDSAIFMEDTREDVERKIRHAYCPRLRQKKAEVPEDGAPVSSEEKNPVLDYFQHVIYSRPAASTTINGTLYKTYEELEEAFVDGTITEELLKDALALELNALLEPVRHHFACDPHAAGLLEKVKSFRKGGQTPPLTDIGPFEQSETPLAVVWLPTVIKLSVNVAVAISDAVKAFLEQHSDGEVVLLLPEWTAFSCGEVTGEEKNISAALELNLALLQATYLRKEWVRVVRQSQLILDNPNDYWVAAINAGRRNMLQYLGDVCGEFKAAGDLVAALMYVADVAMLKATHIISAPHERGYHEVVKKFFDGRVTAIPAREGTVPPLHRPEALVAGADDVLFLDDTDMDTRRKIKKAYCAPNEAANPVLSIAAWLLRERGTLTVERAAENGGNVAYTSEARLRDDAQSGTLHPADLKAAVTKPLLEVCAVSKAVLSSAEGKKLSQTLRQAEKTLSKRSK
Nature of the assay: Trypanosoma cruzi tyrosyl tRNA synthetase (TcYRS) _High Tyrosine SOP. Also: in the data most compounds retested in dose-response had high values. It is filed as functional. Particulars: 30 µM.

Assay [8] has as its target T4, Tyrosyl-tRNA synthetase, putative (Trypanosoma cruzi (strain CL Brener)). Nature of the assay: Trypanosoma cruzi tyrosyl tRNA synthetase (TcYRS) SOP. The class given is functional. Particulars: 30 µM.
The target in assay [9] is Chromo domain-containing protein 1 (Saccharomyces cerevisiae (strain ATCC 204508 / S288c) (Baker's yeast)) (UniProt P32657). Nature of the assay: ScCHD-1 Enzyme Inhibition Assay. Also: in the data most compounds retested in dose-response had high values. The class given is functional. Particulars: 30 µM.
Chain of Chromo domain-containing protein 1 (Saccharomyces cerevisiae (strain ATCC 204508 / S288c) (Baker's yeast)) (P32657 whole entry, the tested form may be a part): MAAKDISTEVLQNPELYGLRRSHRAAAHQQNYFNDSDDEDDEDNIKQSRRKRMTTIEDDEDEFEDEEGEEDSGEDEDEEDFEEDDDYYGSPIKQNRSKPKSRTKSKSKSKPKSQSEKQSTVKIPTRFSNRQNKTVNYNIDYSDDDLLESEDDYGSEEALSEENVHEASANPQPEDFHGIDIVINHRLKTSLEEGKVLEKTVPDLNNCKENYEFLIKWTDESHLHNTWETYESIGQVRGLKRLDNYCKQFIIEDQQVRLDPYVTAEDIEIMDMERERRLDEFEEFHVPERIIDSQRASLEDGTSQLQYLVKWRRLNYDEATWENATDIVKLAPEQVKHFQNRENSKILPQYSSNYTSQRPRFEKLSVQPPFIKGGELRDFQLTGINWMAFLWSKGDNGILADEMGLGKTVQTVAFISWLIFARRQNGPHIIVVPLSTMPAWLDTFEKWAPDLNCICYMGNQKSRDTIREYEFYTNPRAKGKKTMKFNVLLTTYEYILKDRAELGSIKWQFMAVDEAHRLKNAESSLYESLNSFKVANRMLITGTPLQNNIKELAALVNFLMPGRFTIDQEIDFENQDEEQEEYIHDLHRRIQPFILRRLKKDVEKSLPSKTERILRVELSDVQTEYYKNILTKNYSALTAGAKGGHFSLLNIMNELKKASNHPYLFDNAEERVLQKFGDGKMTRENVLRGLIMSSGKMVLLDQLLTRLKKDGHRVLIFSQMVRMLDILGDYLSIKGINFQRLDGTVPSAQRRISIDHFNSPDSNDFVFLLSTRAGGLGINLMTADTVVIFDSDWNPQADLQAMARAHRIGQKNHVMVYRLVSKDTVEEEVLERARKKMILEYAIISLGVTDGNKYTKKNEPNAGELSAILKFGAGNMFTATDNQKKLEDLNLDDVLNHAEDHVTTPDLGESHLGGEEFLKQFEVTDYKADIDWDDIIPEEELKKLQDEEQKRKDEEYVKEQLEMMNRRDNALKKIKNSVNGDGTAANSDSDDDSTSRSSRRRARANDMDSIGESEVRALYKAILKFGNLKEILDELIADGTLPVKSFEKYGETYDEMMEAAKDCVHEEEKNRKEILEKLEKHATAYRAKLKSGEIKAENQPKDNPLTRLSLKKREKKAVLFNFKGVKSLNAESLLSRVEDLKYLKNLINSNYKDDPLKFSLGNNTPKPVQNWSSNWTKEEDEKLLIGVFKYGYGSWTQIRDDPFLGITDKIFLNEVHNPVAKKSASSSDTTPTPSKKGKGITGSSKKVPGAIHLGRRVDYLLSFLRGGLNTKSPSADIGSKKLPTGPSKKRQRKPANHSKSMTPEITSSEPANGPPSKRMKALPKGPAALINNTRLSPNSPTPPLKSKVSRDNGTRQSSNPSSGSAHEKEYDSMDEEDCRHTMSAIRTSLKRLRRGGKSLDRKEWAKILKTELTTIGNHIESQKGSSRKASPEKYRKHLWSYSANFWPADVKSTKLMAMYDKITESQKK

For some assays here: Results with a measured potency or affinity are listed apart.

Chain of Protein translocase subunit SecA (Escherichia coli (strain K12)) (P10408 whole entry): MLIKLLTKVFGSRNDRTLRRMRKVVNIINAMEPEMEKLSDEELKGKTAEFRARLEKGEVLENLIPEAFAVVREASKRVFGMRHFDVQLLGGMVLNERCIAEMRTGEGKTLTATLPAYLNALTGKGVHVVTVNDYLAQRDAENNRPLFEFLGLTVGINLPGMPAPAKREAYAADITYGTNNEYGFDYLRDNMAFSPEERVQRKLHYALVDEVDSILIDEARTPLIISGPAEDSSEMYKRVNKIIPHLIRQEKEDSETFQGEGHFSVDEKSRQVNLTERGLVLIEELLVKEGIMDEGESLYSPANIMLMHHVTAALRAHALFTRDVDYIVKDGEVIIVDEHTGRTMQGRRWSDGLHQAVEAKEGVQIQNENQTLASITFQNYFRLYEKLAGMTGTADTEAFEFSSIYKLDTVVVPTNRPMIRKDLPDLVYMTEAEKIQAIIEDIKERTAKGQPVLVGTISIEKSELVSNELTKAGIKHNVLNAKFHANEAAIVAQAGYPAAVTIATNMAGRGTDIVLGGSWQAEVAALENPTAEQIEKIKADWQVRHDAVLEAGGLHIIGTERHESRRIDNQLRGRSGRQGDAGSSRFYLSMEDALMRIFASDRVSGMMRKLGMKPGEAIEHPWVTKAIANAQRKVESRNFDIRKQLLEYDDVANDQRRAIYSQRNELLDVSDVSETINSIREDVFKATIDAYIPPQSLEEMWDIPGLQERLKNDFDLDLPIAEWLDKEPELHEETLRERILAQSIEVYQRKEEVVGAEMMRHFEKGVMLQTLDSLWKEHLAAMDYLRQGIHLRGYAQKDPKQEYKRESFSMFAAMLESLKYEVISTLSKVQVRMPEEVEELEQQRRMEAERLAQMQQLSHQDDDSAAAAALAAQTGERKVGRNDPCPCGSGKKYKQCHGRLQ

As to `CCCC(NC(=O)c1cc(C)ccc1C)c1nnn[nH]1` (stereo not given), the Percent Effect in assay [1] was -4.53%; in assay [2], 13.3%; in assay [3] it was -5.34%; in assay [4], 20.1%; with Trypanosoma cruzi it was 7.89%; in [5], 20.8%. Moreover, the Percent Effect in [6] was 11.7%; in the assay filed under Homo sapiens it was 12.3%; in [7] it was 6.01%; in [8], 13.6%; in assay [9], -1.49%.

Regarding `CCCc1nc(C)cc(N2CCC3(CCC(=O)N(CC4CC4)C3)CC2)n1`, the Percent Effect is -2.3% in assay [1]; 8.11% in assay [2]; -0.987% in assay [3]; 3.81% in assay [4]; -3.03% in the assay on Trypanosoma cruzi; 3.23% in assay [5]. Besides, the Percent Effect in assay [6] is 8.67%; in the assay listed under Homo sapiens, 1.04%; in [7], -5.38%; in [8] it was 13.6%; in assay [9], -4%.

For the compound `CO[C@H]1CCN(Cc2cnn(C)c2)[C@@H]2CN(Cc3cccnc3)C[C@H]12`, the Percent Effect in assay [1] is -0.848%; in assay [2], 12%; in assay [3], 6.27%; in assay [4], -3.02%; in the assay with Trypanosoma cruzi, -3.93%; in assay [5], -8.63%. Moreover, the Percent Effect in assay [6] is 9.06%; in the assay listed under Homo sapiens, -3.47%; in assay [7], 2.12%; in [8] it was 5.13%; in assay [9], -7.83%.

`CN1CCN(C(=O)[C@H]2C[C@@H]3CCN(c4ncc(F)cn4)C[C@@H]3O2)CC1`: the Percent Effect was 1.76% in assay [1]; 8% in [2]; 10% in assay [3]; 14.4% in assay [4]; -2.51% in the assay on Trypanosoma cruzi; -53.2% in assay [5]. Moreover, the Percent Effect in [6] was 10.3%; in the assay listed under Homo sapiens, 7.21%; in assay [7] it was 0%; in [8], 17.5%; in [9], -8.06%.

Regarding `Cc1nn(C)c(C)c1C1CCCN1C(=O)CCCn1cccn1` (stereo not given), the Percent Effect in assay [1] is 0.0877%; in assay [2], 0%; in assay [3] it was 3.67%; in [4], -4.76%; with Trypanosoma cruzi, -6.07%; in [5], 10.1%. The Percent Effect is -2.45% in assay [6]; 9.1% in the assay filed under Homo sapiens; 0.493% in assay [7]; -6.17% in assay [8]; 1.61% in assay [9].

For `O=C(C1=CCCC1)N1C[C@H](Oc2cccnc2)[C@H]2OCCC[C@H]21`, the Percent Effect in assay [1] was 1.45%; in [2], 5.41%; in [3], 3.36%; in assay [4], -3.91%; in the assay on Trypanosoma cruzi, -0.977%; in assay [5], -2.08%. Moreover, the Percent Effect was 3.47% in assay [6]; 7.05% in the assay listed under Homo sapiens; 92.1% in assay [7]; 3.66% in [8]; -17.8% in [9].

In the case of `COc1ccc(C(=O)N2CCCC(C)C2)cc1F` (stereo not given), the Percent Effect is -4.09% in assay [1]; 24.3% in assay [2]; -19.3% in assay [3]; -3.4% in assay [4]; 2.17% in the assay on Trypanosoma cruzi; -15.6% in assay [5]. For the same compound, the Percent Effect in [6] was 16.2%; in the assay listed under Homo sapiens, 18.6%; in assay [7], 4.43%; in [8], 18.5%; in assay [9], -9.54%.

On to `CCn1ccnc1CN1CCN(CC(=O)NC(C)(C#N)C2CC2)CC1` (stereo not given), for which the Percent Effect in assay [1] is 1.69%; in [2], 15.8%; in assay [3] it was -1.29%; in [4], -1.29%; in the assay with Trypanosoma cruzi, -8.84%; in assay [5], -3.45%. Also, the Percent Effect in assay [6] was 18.9%; in the assay filed under Homo sapiens it was 16.7%; in [7], 5.39%; in assay [8], 9.76%; in assay [9], -5.07%.

Regarding `Cc1ccc2c(ccn2CC(=O)NC[C@@H]2CCCN3CCCC[C@H]23)c1`, the Percent Effect was -5.2% in assay [1]; 28% in assay [2]; -5.58% in assay [3]; 4.06% in assay [4]; 5.5% in the assay on Trypanosoma cruzi; -6.16% in [5]. In addition, the Percent Effect in assay [6] was 16.3%; in the assay filed under Homo sapiens, -4.16%; in [7], 4.23%; in assay [8], 12.8%; in assay [9], -11.5%.

Take `CC(C)NC(=O)N1CCN(S(=O)(=O)C2CC2)CC2(CC(=O)N(C)C2)C1` (stereo not given): the Percent Effect in [1] is -4.24%; in assay [2], 10.4%; in assay [3], 5.32%; in [4] it was -0.477%; in the assay on Trypanosoma cruzi it was 5.23%; in [5] it was -5.81%. Besides, the Percent Effect in [6] was -2.79%; in the assay filed under Homo sapiens it was 12.6%; in [7], 1.06%; in assay [8], 6.41%; in assay [9] it was -4.42%.

Source of the values: ChEMBL document CHEMBL3988442, “University of Dundee, Small-Polar-MMV Screening Library” (2021).
